MazEF act – activators of E. coli MazEF toxin-antitoxin RNase; activation, % at 20 µM; FAM/BHQ RNA-DNA oligo cleavage fluorescence, 5 h; 0.32% of 350,000 active; AID 504720; in the data active = activation above about 50%
SSB-PriA inh – K. pneumoniae PriA-SSBct interaction inhibition. AlphaScreen SSBct-PriA binding, biotinylated peptide. 0.6% of 430,000 active. inhibition, % at 33 µM; in the data active = inhibition mostly above about 37%, no sharp cut-off; inactive = mostly below about 20%;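 note: plate controls were negative control peptide for no effect and reference peptide for full effect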
Bead autofluor – counter-screen for toxin protease inhibitors: compound fluorescence; 3.1% of 360,000 active; compound autofluorescence counterscreen, microsphere flow cytometry; active compounds read high; fluorescence intensity (test concentration not listed); in the data active = fluorescence intensity above about 16000; inconclusive = no clear call, values can overlap the other calls
Anthrax LF prot – blocks Bacillus anthracis lethal factor protease; multiplex microsphere protease cleavage assay, LF; inhibition, % at 10 µM; 0.12% of 360,000 active; note: plate controls were buffer without enzyme for full effect and enzyme alone for no effect
BoNT-A LC inh2 – BoNT A light chain protease inhibition; 0.17% of 360,000 active; multiplex microsphere protease substrate cleavage, flow cytometry; inhibition, % at 10 µM; note: plate controls were buffer without enzyme for full effect and enzyme alone for no effect
BoNT-F LC inh – inhibitors of Botulinum neurotoxin F light chain protease; Multiplex microsphere protease cleavage assay, flow cytometry; inhibition, % at 10 µM; 0.22% of 360,000 active; AID 588497; in the data active = inhibition above about 35%, passing the limit was not always enough; inconclusive = no clear call, values can overlap the other calls; note: plate controls were buffer without enzyme for full effect and enzyme alone for no effect
* hit, by the source's call. In the library only some 3.3% were active in any assay of this set; here they are far more common. Cut-off read from the data, not from the text of the source, unless noted: active = inhibition above about 30%; inconclusive = no clear call, values can overlap the other calls; inactive = below that.

Results for CCOc1cc2c(cc1Br)nc1n2C(c2ccccc2)C(Br)CS1 (configuration not stated) ?
SSB-PriA inh: 0

Results for CCCN1CCc2c(sc3nc(SCC)n(-c4ccccc4)c(=O)c23)C1 ?
MazEF act: -5; SSB-PriA inh: -13; Bead autofluor: 5969; Anthrax LF prot: 15; BoNT-A LC inh2: 34*; BoNT-F LC inh: 5

How did COc1cc(OC)c(C2=NOC(C(=O)NCCc3ccccc3)C2)cc1Cl (configuration not stated) do in these assays?
MazEF act: 1; SSB-PriA inh: -18; Bead autofluor: 23621*; Anthrax LF prot: -2; BoNT-A LC inh2: -2; BoNT-F LC inh: -1

How did CCOC(=O)C(Sc1nnc2c3ccccc3n(CC)c2n1)C(=O)OCC do in these assays?
MazEF act: -1; SSB-PriA inh: -14; Bead autofluor: 16233*; Anthrax LF prot: 0; BoNT-A LC inh2: 0; BoNT-F LC inh: 0

Results for CCOC(=O)Cc1csc(NC(=O)c2csc(C)c2)n1 ?
MazEF act: -2; SSB-PriA inh: -3; Bead autofluor: 20408*; Anthrax LF prot: 1; BoNT-A LC inh2: -1; BoNT-F LC inh: -1

Results for Cc1nn(Cc2ccc(C(=O)N3N=C(C(F)F)CC3(O)C(F)F)o2)c(C)c1[N+](=O)[O-] (configuration not stated) ?
MazEF act: 0; SSB-PriA inh: 5; Bead autofluor: 2100; Anthrax LF prot: 1; BoNT-A LC inh2: 0; BoNT-F LC inh: 3

What do the screens show for `COCCNC(=O)N(Cc1ccsc1)Cc1ccco1`?
SSB-PriA inh: 2

Results for Cc1ccccc1-c1ccc(N2CCN(C(=O)COc3ccc4c(c3)OCO4)CC2)nn1 ?
SSB-PriA inh: -7

How did CCOCCCN1C(=O)CN(C2CCCCCC2)C(=O)C1c1ccc(OC)cc1 (configuration not stated) do in these assays?
MazEF act: -4; SSB-PriA inh: -1; Bead autofluor: 19637*; Anthrax LF prot: -2; BoNT-A LC inh2: 1; BoNT-F LC inh: 1

What do the screens show for `COc1ccc2cc(C#N)c(SCC(=O)Nc3nonc3C)nc2c1`?
MazEF act: 22; SSB-PriA inh: -6; Bead autofluor: 3951; Anthrax LF prot: 6; BoNT-A LC inh2: 2; BoNT-F LC inh: -14

How did C=CCn1c(NS(=O)(=O)c2ccccc2)c(S(=O)(=O)c2ccc(C)cc2)c2nc3ccccc3nc21 do in these assays?
MazEF act: 3; SSB-PriA inh: 18; Bead autofluor: 7741; Anthrax LF prot: 0; BoNT-A LC inh2: 2; BoNT-F LC inh: 11

How did O=C(Cn1cnc2c(nnn2Cc2ccc(F)cc2)c1=O)NC1CCCC1 do in these assays?
MazEF act: 7; SSB-PriA inh: 3; Bead autofluor: 22114*; Anthrax LF prot: 0; BoNT-A LC inh2: 3; BoNT-F LC inh: 4

What do the screens show for `COc1ccc(C)c2sc(N(Cc3ccccn3)C(=O)CCS(=O)(=O)c3ccc(F)cc3)nc12`?
SSB-PriA inh: -3

How did O=C(Cn1nnn(-c2ccc(NC(=O)Nc3cccs3)cc2)c1=O)NC1CC1 do in these assays?
SSB-PriA inh: -10

Results for Cc1cc(Nc2ccccc2C(=O)O)n2ncnc2n1 ?
MazEF act: -2; Bead autofluor: 3890; Anthrax LF prot: -1; BoNT-A LC inh2: 0; BoNT-F LC inh: -5

What do the screens show for `O=C(Nc1ccc(OC(F)F)cc1)Nc1cccc(C(F)(F)F)c1`?
MazEF act: 4; SSB-PriA inh: -16; Bead autofluor: 20493*; Anthrax LF prot: -2; BoNT-A LC inh2: inconclusive; BoNT-F LC inh: -4

What do the screens show for `Cc1occc1C(=O)Nc1ccc2c(c1)OCCO2`?
MazEF act: -1; SSB-PriA inh: -14; Bead autofluor: 20875*; Anthrax LF prot: -8; BoNT-A LC inh2: inconclusive; BoNT-F LC inh: 1

Results for CC1CCc2[nH]nc(C(=O)O)c2C1 (configuration not stated) ?
MazEF act: -11; SSB-PriA inh: -6; Bead autofluor: 20725*; Anthrax LF prot: -8; BoNT-A LC inh2: 2; BoNT-F LC inh: 3

How did COc1cccc(-c2cc(C(=O)N3CCN(C(=O)c4cnn5ccccc45)CC3)[nH]n2)c1 do in these assays?
SSB-PriA inh: -12

Results for CCOc1cc(/C=C2/SC(=S)N(CC3CCCO3)C2=O)ccc1O (configuration not stated) ?
MazEF act: active; SSB-PriA inh: 0; Bead autofluor: 3444; Anthrax LF prot: 8; BoNT-A LC inh2: 10; BoNT-F LC inh: 3

Results for CCOc1cc(C=O)ccc1OCCCN1C(=O)NC(C)(C)C1=O ?
MazEF act: 7; SSB-PriA inh: -26; Bead autofluor: 22259*; Anthrax LF prot: 5; BoNT-A LC inh2: 2; BoNT-F LC inh: 4

Compound activity as filed in PubChem.
